The values below come from PubChem BioAssay AID1835 (Johns Hopkins Ion Channel Center, 2009).

Among all 2,400 compounds or so, about 750 (31%) were called active. The list shows a part of the results. Values without a mark were called inactive.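 Rule for the calls: active = median signal gain over dofetilide-blocked control wells reaching their mean plus 3 SD, so readout 1 at least 0; inactive = the rest.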

The target of this assay is Voltage-gated inwardly rectifying potassium channel KCNH2 (Homo sapiens) (UniProt Q12809). As to the kind of experiment: modulators restoring hERG flux under dofetilide – cell-based, thallium flux, duplicate retest, dofetilide IC70, confirmation (AID 1835). The note with it: hERG cell line, FluxOR thallium flux, dofetilide-blocked; at 10 µM; active compounds read high.
Voltage-gated inwardly rectifying potassium channel KCNH2 (Homo sapiens), sequence (Q12809 whole entry, looked up): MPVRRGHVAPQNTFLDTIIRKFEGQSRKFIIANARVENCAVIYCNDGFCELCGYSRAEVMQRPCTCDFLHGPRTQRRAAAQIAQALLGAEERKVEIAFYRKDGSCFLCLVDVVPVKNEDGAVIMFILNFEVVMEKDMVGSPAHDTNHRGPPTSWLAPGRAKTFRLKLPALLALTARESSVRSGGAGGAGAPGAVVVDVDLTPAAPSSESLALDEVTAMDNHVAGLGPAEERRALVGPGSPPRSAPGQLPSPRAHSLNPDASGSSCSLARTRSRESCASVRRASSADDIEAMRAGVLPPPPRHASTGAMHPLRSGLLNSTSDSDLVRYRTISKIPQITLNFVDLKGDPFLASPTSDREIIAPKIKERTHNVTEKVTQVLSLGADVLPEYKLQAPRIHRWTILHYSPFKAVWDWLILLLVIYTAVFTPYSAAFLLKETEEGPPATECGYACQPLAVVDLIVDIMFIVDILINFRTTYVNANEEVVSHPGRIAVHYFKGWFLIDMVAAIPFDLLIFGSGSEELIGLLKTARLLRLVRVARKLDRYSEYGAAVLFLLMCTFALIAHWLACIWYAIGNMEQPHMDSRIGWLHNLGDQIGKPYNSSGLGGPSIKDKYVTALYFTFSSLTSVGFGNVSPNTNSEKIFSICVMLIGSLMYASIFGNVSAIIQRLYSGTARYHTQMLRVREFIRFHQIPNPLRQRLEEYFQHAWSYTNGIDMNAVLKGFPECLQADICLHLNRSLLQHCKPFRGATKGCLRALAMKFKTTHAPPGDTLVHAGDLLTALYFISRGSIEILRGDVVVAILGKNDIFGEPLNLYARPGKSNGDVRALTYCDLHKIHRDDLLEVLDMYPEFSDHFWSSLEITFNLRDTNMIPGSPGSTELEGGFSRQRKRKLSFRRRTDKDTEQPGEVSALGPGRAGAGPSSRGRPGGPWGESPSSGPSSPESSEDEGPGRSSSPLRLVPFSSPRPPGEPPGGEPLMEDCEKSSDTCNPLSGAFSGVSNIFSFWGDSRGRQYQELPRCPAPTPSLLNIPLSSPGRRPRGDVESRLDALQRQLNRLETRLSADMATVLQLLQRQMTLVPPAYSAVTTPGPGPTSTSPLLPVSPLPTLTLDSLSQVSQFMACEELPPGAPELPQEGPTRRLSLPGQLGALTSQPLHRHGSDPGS
In the case of `O=[N+]([O-])c1cccc(NC(=S)Nc2nc(-c3ccccc3Cl)cs2)c1`, the activity increase over dofetilide control, less the hit threshold is -7%.
In the case of `COc1cccc(-c2nnc(Nc3nc4c(F)cccc4s3)o2)c1` it was 9% (active).
In the case of `CCOc1ccc(N=Nc2cc(C(C)C)ccc2O)cc1`, the activity increase over dofetilide control, less the hit threshold was -9%.
In the case of `CCCCOC(=S)NC(=O)c1sc2ccccc2c1Cl` it was 86% (active); in that of `O=C(Nc1cccc(N=Cc2cc(Cl)cc(Br)c2O)c1)c1ccco1`, 6% (active); in that of `O=C(Nc1nc2c(Br)cc(Br)cc2c(=O)s1)C1CCC1`, 1% (active).
In the case of `CC(=O)NCCC(=O)N(C)CC1CCN(CCc2cccc(C(F)(F)F)c2)CC1` it was -6%.
In the case of `Oc1oc(-c2cccc3ccccc23)nc1/C=N/c1nccs1` it was 4% (active); in that of `Cc1cc(C)c(S(=O)(=O)c2ccccc2)c(OC(=O)c2c(F)cccc2Cl)n1`, -30%.
On to `CCCCN1C(=O)/C(=C2/Sc3ccc(Cl)cc3N2CC)SC1=S`, for which the activity increase over dofetilide control, less the hit threshold is 42% (active).
As to `Cc1ccccc1NC(=O)CC1S/C(=N/c2nccs2)N(C)C1=O` (centres undefined), the activity increase over dofetilide control, less the hit threshold was 0%.
In the case of `Cc1nc(NC(=S)NC(=O)COc2ccc(Cl)cc2)ccc1Br` it was 0%.
On to `CCCSc1cc(NCCOC(C)=O)c([N+](=O)[O-])c2nonc12`, for which the activity increase over dofetilide control, less the hit threshold is -13%.
As to `Cc1csc(NC(=O)C2C3C=CC(C3)C2C(=O)O)n1` (centres undefined), the activity increase over dofetilide control, less the hit threshold is -19%.
Turning to `O=C(CSc1ncnc2c1cnn2-c1ccc(Cl)cc1)NCc1ccc2c(c1)OCO2`, the activity increase over dofetilide control, less the hit threshold was -2%.
In the case of `Cn1c(NNC(=O)C(c2ccccc2)c2ccccc2)cc(=O)n(C)c1=O` it was 7% (active); in that of `O=C(/C=C/Nc1ccc(F)c(F)c1)c1cccs1`, -18%; in that of `O=C(O)CSCc1c(F)cccc1Cl`, -7%.
In the case of `CNC(=O)COC(=O)c1cccc(S(=O)(=O)N2CCN(c3ccc(F)cc3)CC2)c1` it was -20%; in that of `CC1Cc2ccccc2N1C(=S)NC(=O)c1ccco1` (centres undefined), 6% (active); in that of `CC(Oc1ccccc1F)C(=O)NC1CCS(=O)(=O)C1` (centres undefined), -9%.
In the case of `O=c1c2cc(Br)ccc2nc(-c2cccc(Cl)c2)n1O` it was 102% (active).
Turning to `C=CCn1c(O)c(N=NC(=S)Nc2ccc(OC)c(Cl)c2)c2ccccc21`, the activity increase over dofetilide control, less the hit threshold was 7% (active).
Turning to `Cc1ccc(C(=O)Nc2sc3c(c2C(=O)O)CCCCC3)o1`, the activity increase over dofetilide control, less the hit threshold is -22%.
In the case of `CCN(CC)C(=S)NC(=O)c1ccc(OC)c(Br)c1` it was 11% (active).
For the compound `O=C(Nc1ccc(-c2csc(Nc3cccc(C(F)(F)F)c3)n2)cc1)c1ccccc1`, the activity increase over dofetilide control, less the hit threshold was -25%.
In the case of `Cc1c(C(=O)N/N=C/c2ccccn2)nnn1-c1nonc1N`, the activity increase over dofetilide control, less the hit threshold is -14%.
On to `C#CCN1C(=O)S/C(=C\c2ccc(-c3ccc(C(=O)O)cc3C)o2)C1=O`, for which the activity increase over dofetilide control, less the hit threshold was 1% (active).
In the case of `CCCSC(=S)c1c(C)[nH]n(-c2ccccc2)c1=O` it was 0%.
In the case of `CC(C)c1ccc(/C=N/n2c(COc3ccccc3)n[nH]c2=S)cc1` it was 3% (active); in that of `N=c1sccn1CC(=O)Nc1ccccc1Cc1ccccc1`, -7%; in that of `Cc1ccc(NC(=O)c2ccc3c(c2)CCN3S(C)(=O)=O)c(C)c1`, -17%.
In the case of `O=C(CNC(=O)c1ccccc1)NCc1ccc(Cl)cc1` it was -8%; in that of `NC(=O)C1CCN(C(=O)CC(c2ccccc2)c2ccccc2)CC1`, -17%.
In the case of `Nc1nnc(SCC(=O)OCc2ccc(F)cc2)s1`, the activity increase over dofetilide control, less the hit threshold was -27%.
Consider `Cn1c(=O)c2sc3c(c2n(CC(=O)Nc2ccccc2)c1=O)COC(C)(C)C3`, for which the activity increase over dofetilide control, less the hit threshold was -12%.
In the case of `Cc1cccc(/C=C2/S/C(=N/N=C3\CC4CCC3(C)C4(C)C)NC2=O)c1` (centres undefined) it was 5% (active); in that of `CCC1(c2ccccc2)NC(=S)N(c2ccc(C)cc2)N1` (centres undefined), 113% (active); in that of `Cc1ccc(NC(=O)COc2cccnc2[N+](=O)[O-])cc1S(=O)(=O)N1CCOCC1`, -24%.
As to `O=C(CCSc1ccc(Br)cc1)c1ccc(O)cc1`, the activity increase over dofetilide control, less the hit threshold is 2% (active).
In the case of `COC(=O)c1sc(NC(=S)NC(=O)c2ccccc2F)nc1C` it was -3%; in that of `COC(=O)c1cc(-c2ccc(C)cc2)n[nH]1`, -17%; in that of `C=C(C)Cc1c(C)nc(-c2ccccc2)[nH]c1=O`, -19%.
In the case of `Cc1ccc(-c2nc(CS(=O)(=O)CC(=O)NCCN3CCOCC3)c(C)o2)cc1` it was -13%; in that of `CC(C)OC(=O)CSc1nnc(C2CCCCC2)n1N`, -15%; in that of `CCCNC(=O)N1CCN(S(=O)(=O)c2ccc(C)cc2)CC1`, -16%.
Take `Cc1ccc(Cn2c(O)c(N=NC(=S)Nc3ccccc3F)c3ccccc32)cc1`: the activity increase over dofetilide control, less the hit threshold was -13%.
For the compound `O=C(Nc1nnc(SCC(=O)N2CCCCC2)s1)C1CCCCC1`, the activity increase over dofetilide control, less the hit threshold is -18%.
For the compound `O=C1CN(S(=O)(=O)c2ccccc2)CC(=O)N1CCc1ccccc1`, the activity increase over dofetilide control, less the hit threshold is -6%.
Take `CCOC(=O)C1=NN(C(=O)c2ccccc2)C(O)(c2ccc(C)cc2)C1` (centres undefined): the activity increase over dofetilide control, less the hit threshold is 1% (active).
In the case of `COCCOC(=O)C1=C(C)Nc2ncnn2C1c1ccc(F)cc1` (centres undefined) it was -26%.
Consider `O=C(O)COc1ccccc1/C=C1\SC(=S)N(NC(=O)c2ccccc2O)C1=O`, for which the activity increase over dofetilide control, less the hit threshold is -11%.
In the case of `COc1ccc(C(=O)N(CN2CCCC2=O)c2ccc(C)cc2)cc1` it was -1%.
On to `CCCNc1c(NS(=O)(=O)c2cccc(C#N)c2)c(=O)oc2ccccc12`, for which the activity increase over dofetilide control, less the hit threshold was -6%.
In the case of `COc1ccc2nc(/N=C/c3c(C)[nH]n(-c4ccc(C)cc4)c3=O)sc2c1` it was 62% (active); in that of `COc1cccc(NC(=O)c2cncs2)c1`, -13%; in that of `CCN(CC)C(=O)CN1C(=O)c2cccc3cccc(c23)C1=O`, -15%.
In the case of `CCc1ccc(NC(=O)C(=O)NNC(=O)c2cccc(OC)c2)cc1` it was 70% (active); in that of `O=C(O)c1cc(/C=N\O)ccc1OCc1ccccc1`, -9%.
For the compound `CCOC(=O)c1c(C)cccc1OCC(N)=O`, the activity increase over dofetilide control, less the hit threshold was -16%.
In the case of `CCCn1c(SCC(N)=O)nc2c(c1=O)C1(CCCC1)Cc1ccccc1-2` it was 2% (active); in that of `O=C(C1CC(=O)N(c2ccc3c(c2)OCCO3)C1)N1CCCC(C(F)(F)F)C1` (centres undefined), -15%; in that of `O=C(NC(=S)N1CCN(Cc2ccc3c(c2)OCO3)CC1)c1ccc(Cl)cc1`, 21% (active).
In the case of `CCOP(=O)(OCC)C(NC(=O)c1ccc(OC)c(OC)c1)c1ccccc1` (centres undefined) it was -14%; in that of `COc1ccc(C(=O)NC(=S)N(Cc2ccccc2)Cc2ccccc2)cc1`, 43% (active); in that of `COc1cccc(N2CCN(CC(=O)NC(=O)NCc3ccco3)CC2)c1`, -9%.
As for `Cc1cccc(C)c1NC(=S)NC(=O)c1ccc(Br)o1`, the activity increase over dofetilide control, less the hit threshold is 73% (active).
In the case of `O=C(NC(=S)NNC(=O)c1cccs1)c1ccc(Br)o1` it was -23%.
Consider `Cc1cc(=O)oc(C)c1C(=O)NCCC(C)C`, for which the activity increase over dofetilide control, less the hit threshold is -17%.
Regarding `Cc1nnc(N2C(=O)C(=O)/C(=C(\O)c3ccc4c(c3)CC(C)O4)C2c2ccccc2)s1` (centres undefined), the activity increase over dofetilide control, less the hit threshold is -7%.
In the case of `O=C(O)CSc1nc2ccccc2nc1Cc1ccccc1F`, the activity increase over dofetilide control, less the hit threshold was 5% (active).
In the case of `Cc1ccc2cc(CN(CCCN(C)C)C(=S)NCc3ccccc3)c(=O)[nH]c2c1C` it was -19%; in that of `O=C(NC(=S)Nc1cccc(C(F)(F)F)c1)c1csnn1`, 102% (active).
As for `CC(C)=CCCC1=CCC2C(=O)NNC(=O)C2C1` (centres undefined), the activity increase over dofetilide control, less the hit threshold was -11%.
Turning to `O=c1oc2ccccc2c(NC2CCCCC2)c1NS(=O)(=O)c1ccc(Cl)cc1`, the activity increase over dofetilide control, less the hit threshold was -6%.
Turning to `COc1ccc(C)cc1-n1nnnc1SCc1nc2ccccc2c(=O)[nH]1`, the activity increase over dofetilide control, less the hit threshold is -16%.
For the compound `COCCNC(=O)C(c1ccc(C)o1)N(Cc1ccc(OC)cc1)C(=O)Cn1nnc2ccccc21` (centres undefined), the activity increase over dofetilide control, less the hit threshold is 4% (active).
Turning to `C=CCn1c(SCC(=O)Nc2cccc(C)c2)nnc1-c1cnccn1`, the activity increase over dofetilide control, less the hit threshold is -18%.
With `CCC(=O)c1cc2c(C)cc(=O)oc2c(C)c1O`, the activity increase over dofetilide control, less the hit threshold is -13%.
On to `C=CCn1c(SCc2ccc(C(=O)O)cc2)nc2sc(C)c(C)c2c1=O`, for which the activity increase over dofetilide control, less the hit threshold is 20% (active).
Take `Cn1cc(CCC(=O)N2CCCC(Nc3ccc(F)cc3)C2)cn1` (centres undefined): the activity increase over dofetilide control, less the hit threshold was -13%.
Regarding `CC1=C(C#N)C(Nc2cc(C)ccn2)(C(F)(F)F)C(=O)N1` (centres undefined), the activity increase over dofetilide control, less the hit threshold was -10%.
`O=C(N/N=C/c1ccc(Sc2ccccn2)o1)c1cc2ccccc2cc1O`: the activity increase over dofetilide control, less the hit threshold was 7% (active).
For `COCC1CCCN(C(=O)c2ccc3oc(C(C)C)nc3c2)C1` (centres undefined), the activity increase over dofetilide control, less the hit threshold is -12%.
As to `CCOCCCn1c(=S)[nH]c2cc(C(=O)NCCOC)ccc2c1=O`, the activity increase over dofetilide control, less the hit threshold is -13%.
In the case of `C/C(=N/NC(=S)Nc1cccc(C)c1)c1cccc([N+](=O)[O-])c1` it was -1%.
In the case of `COc1cccc(C(=O)/C=C/Nc2ccc(S(=O)(=O)Nc3cnc4ccccc4n3)cc2)c1` it was -22%; in that of `COc1ccc(NC(=O)CN2C(=O)S/C(=C/c3cccn3-c3ccc(C(=O)O)cc3)C2=O)cc1`, 94% (active).
In the case of `N#Cc1c(-c2ccco2)c2c([nH]c1=S)CCCC2`, the activity increase over dofetilide control, less the hit threshold is -9%.
In the case of `COc1cccc2sc(Nc3nc(-c4ccccn4)cs3)nc12` it was -19%.
For the compound `Cc1ccc(/C=N/NC(=O)c2cc(C)oc2C)o1`, the activity increase over dofetilide control, less the hit threshold was -5%.
Consider `O=C(O)CCCn1cc(NC(=O)COc2ccc(F)cc2)cn1`, for which the activity increase over dofetilide control, less the hit threshold is -17%.
For `S=c1nc(COc2ccccc2)[nH]c2ccccc12`, the activity increase over dofetilide control, less the hit threshold is 100% (active).
Regarding `C=CCNC(=S)Nc1nc2c(cc1C(=O)OCC)CCCC2`, the activity increase over dofetilide control, less the hit threshold was -4%.
With `Cc1c(C(=O)NNC(=O)c2ccncc2)oc2ccc(Br)cc12`, the activity increase over dofetilide control, less the hit threshold was -12%.
Take `COc1cccc(N=Nc2ccc(O)c3ncccc23)c1`: the activity increase over dofetilide control, less the hit threshold was 25% (active).
On to `CC(Nc1ccc(F)cc1)=[N+](C)CCNS(=O)(=O)c1ccc(Cl)cc1`, for which the activity increase over dofetilide control, less the hit threshold was -3%.
In the case of `O=C(NC(=S)N1CCN(c2ccccc2)CC1)c1c(F)cccc1F` it was -9%.
In the case of `CCNC(=S)N/N=C1\C(=O)c2cccc3cccc1c23` it was 9% (active).
